Experimental data reported in ChEMBL document CHEMBL3433997, “St. Jude Leishmania screening dataset” (2016).

Key:
Format in all cases: functional
[1] = target: Solute carrier family 2, facilitated glucose transporter member 1 (Homo sapiens) (UniProt P11166); test: ST_JUDE_LEISH: Cytotoxicity at 2uM final concentration against transgenic Leishmania Mexicana promastigotes LmGLUT1 that are glucose transport deficient and complemented with the human glucose transporter GLUT1. Activity is measured by DNA content using SYBR green in vitro
[2] = target: Hexose transporter 1 (Plasmodium falciparum) (UniProt O97467); test: ST_JUDE_LEISH: Cytotoxicity at 2uM final concentration against transgenic Leishmania Mexicana promastigotes LmPfHT that are glucose transport deficient and complemented with the Plasmodium falciparum hexose transporter. Activity is measured by DNA content using SYBR green in vitro
[3] = target: Glucose transporter (Leishmania mexicana) (UniProt O61059); test: ST_JUDE_LEISH: Cytotoxicity at 2uM final concentration against transgenic Leishmania Mexicana promastigotes LmGT2 that are glucose transport deficient and complemented with the L. Mexicana glucose transporter 2. Activity is measured by DNA content using SYBR green in vitro

Chain of Solute carrier family 2, facilitated glucose transporter member 1 (Homo sapiens) (P11166 whole entry): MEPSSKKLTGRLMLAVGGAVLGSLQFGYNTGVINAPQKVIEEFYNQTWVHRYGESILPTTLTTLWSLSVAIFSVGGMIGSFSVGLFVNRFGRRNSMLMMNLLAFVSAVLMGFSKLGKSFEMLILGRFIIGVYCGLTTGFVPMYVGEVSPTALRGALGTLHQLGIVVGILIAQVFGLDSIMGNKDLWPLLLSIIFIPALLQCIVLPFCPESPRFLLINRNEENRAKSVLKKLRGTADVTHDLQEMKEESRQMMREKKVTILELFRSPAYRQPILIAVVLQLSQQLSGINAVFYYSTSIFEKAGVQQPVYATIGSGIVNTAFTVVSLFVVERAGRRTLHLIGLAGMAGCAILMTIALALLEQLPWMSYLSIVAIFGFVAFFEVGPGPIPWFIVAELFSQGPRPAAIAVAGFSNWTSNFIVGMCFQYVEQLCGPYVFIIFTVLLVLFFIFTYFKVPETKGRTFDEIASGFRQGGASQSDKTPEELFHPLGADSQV

COc1ccc2nccc([C@@H](O)CN3CCC(NC(=O)[C@@H]4Cc5ccccc5CN4C(=O)OC(C)(C)C)CC3)c2c1
inhibition [1]: 8.19%
inhibition [2]: 6.18%
inhibition [3]: 3.12%

Cc1ccc(C)c2sc(N(CCCn3ccnc3)C(=O)c3ccco3)nc12
inhibition [1]: 4.42%
inhibition [2]: 5.62%
inhibition [3]: 5.23%

CCCC(C)Nc1nc(C)cc(N[C@@H](Cc2ccccc2)C(=O)Nc2ccc(OC)cc2)n1 (stereo not given in full)
inhibition [1]: 4.27%
inhibition [2]: 5.6%
inhibition [3]: 0.54%

COc1cc2c(cc1N(C(C)C)S(=O)(=O)c1sc3ccc(Cl)cc3c1C)CCNCC2
inhibition [1]: 43.3%
inhibition [2]: 10.2%
inhibition [3]: 3.21%

O=C(Cc1ccc(Nc2nccc(Nc3cccc4[nH]ncc34)n2)cc1)Nc1ccc(C(F)(F)F)cc1
inhibition [1]: 5.9%
inhibition [2]: 6.7%
inhibition [3]: 4.78%

Cc1ccc2[nH]c3c(c2c1)CC(C(=O)NCCC(C)C)NC31CCN(Cc2ccccc2)CC1 (stereo not given)
inhibition [1]: 0.11%
inhibition [2]: -3.4%
inhibition [3]: 0.79%

Nc1nc(Cc2ccc(Cl)cc2)nc(Cc2ccc(Cl)cc2)n1
inhibition [1]: -3.43%
inhibition [2]: -1.17%
inhibition [3]: 5.85%

COc1ccc(-c2cccc(NC(=O)c3ccc(C#N)cc3)c2)cc1CN1CCCC1
inhibition [1]: 11.3%
inhibition [2]: 11.1%
inhibition [3]: 2.91%

COc1ccc(CNC2CCN(C)CC2)cc1-c1ccc(S(=O)(=O)NC2CCC2)s1
inhibition [1]: 1.49%
inhibition [2]: 4.46%
inhibition [3]: 0.46%

Cc1cccc2nc(-c3ccc(-c4cccc(CN5CCC(CO)CC5)c4)s3)[nH]c12
inhibition [1]: 1.48%
inhibition [2]: 0.4%
inhibition [3]: 1.75%

Cc1cc(N[C@@H](CC(C)C)C(=O)NC2CCCC2)nc(NCCc2ccc(F)cc2)n1
inhibition [1]: 3.05%
inhibition [2]: 1.34%
inhibition [3]: 0.03%

CC(C)(CNCc1ccc(C(F)(F)F)cc1)c1nc(-c2ccnc(N)n2)c(-c2ccc(Cl)c(O)c2)[nH]1
inhibition [1]: 1.5%
inhibition [2]: 0.51%
inhibition [3]: 2.94%

Cc1cc(NCCc2ccccc2)nc(NC(=N)Nc2cccc([N+](=O)[O-])c2)n1
inhibition [1]: 11.1%
inhibition [2]: 10.5%
inhibition [3]: 5.24%

Cc1cc(C(=O)CN2C(=O)NC(C)(c3ccc4ccccc4c3)C2=O)c(C)n1Cc1ccco1 (stereo not given)
inhibition [1]: -0.27%
inhibition [2]: -1.11%
inhibition [3]: -4.18%

COc1ccc2nccc(N3CCN(CCNCc4ccc5c(n4)NC(=O)CO5)CC3)c2c1
inhibition [1]: 8.8%
inhibition [2]: 8.24%
inhibition [3]: 8.99%

COc1ccccc1-c1csc(C(=O)NCC2CCN(Cc3ccc(C(C)C)cc3)C2)c1 (stereo not given)
inhibition [1]: -1.65%
inhibition [2]: -2.5%
inhibition [3]: -1.65%

COc1ccc(Nc2ncc3c(-c4cccc(NC(=O)Cc5ccc(O)cc5)c4)c[nH]c3n2)cc1OC
inhibition [1]: 9.41%
inhibition [2]: 5.77%
inhibition [3]: 8.19%

O=C(Nc1cccc(-c2cccc(-c3nc4cc(C(F)(F)F)ccc4[nH]3)c2)c1)c1cccnc1Cl
inhibition [1]: 0.15%
inhibition [2]: 0.52%
inhibition [3]: -2.92%

O=C(Nc1cccc(F)c1)NC1CCN(c2ccnc3cc(Cl)ccc23)CC1
inhibition [1]: 2.51%
inhibition [2]: 1.28%
inhibition [3]: 1.75%

CS(=O)(=O)NCCCNCc1ccc(-c2ccc(-c3nc4cc(C(F)(F)F)ccc4[nH]3)cc2)cc1
inhibition [1]: 2.14%
inhibition [2]: 2.39%
inhibition [3]: 1.11%

COc1cc(-c2ccccc2)ccc1C(=O)Nc1ccc2c(c1)N(C)CCC2
inhibition [1]: 4.93%
inhibition [2]: 2.53%
inhibition [3]: 3.05%

Cc1noc(C)c1-c1cccc(CNCc2ccc(-c3cccc(-c4nc5ccccc5[nH]4)c3)cc2)c1
inhibition [1]: -0.68%
inhibition [2]: -1.65%
inhibition [3]: -4.01%

CCCCCN1CCCC(NS(=O)(=O)c2cccc(C(=O)Nc3cccc(C(F)(F)F)c3)c2)C1 (stereo not given)
inhibition [1]: -0.69%
inhibition [2]: -0.64%
inhibition [3]: -2.02%

Cc1cccc(C)c1C1CCN(CCCCNC(=O)c2cc3ccccc3[nH]2)CC1
inhibition [1]: 1.79%
inhibition [2]: 0.17%
inhibition [3]: 0.3%

COc1cccc(OC)c1C(=O)Nc1cccc(-c2nn3ccccc3c2-c2ccnc(Nc3cccc(F)c3)n2)c1
inhibition [1]: 6.78%
inhibition [2]: 9.03%
inhibition [3]: 4.91%

CC(C)NCC(O)Cn1c2ccc(Br)cc2c2cc(Br)ccc21 (stereo not given)
inhibition [1]: 0.74%
inhibition [2]: 0.92%
inhibition [3]: 0.36%

CCOc1ccc(C(C)NC(=O)c2ccc(OC)c(Br)c2)cc1OCC (stereo not given)
inhibition [1]: 1.14%
inhibition [2]: -0.71%
inhibition [3]: -0.9%

Clc1ccc(OCc2ccccc2)c(-c2nc(-c3nc4ccc(Cl)cc4[nH]3)cs2)c1
inhibition [1]: 3.08%
inhibition [2]: 2.99%
inhibition [3]: 3.09%

O=C(NCC1CC1)C1CCN(C(c2ccccc2)c2cc(F)cc(F)c2)CC1 (stereo not given)
inhibition [1]: 3.61%
inhibition [2]: 3.92%
inhibition [3]: -1.03%

COc1ccc(N2CCN(c3nc(Nc4ccc(NC(C)=O)cc4)nc(N4CCCC4)n3)CC2)cc1
inhibition [1]: 0.68%
inhibition [2]: 1.16%
inhibition [3]: 5.96%

CC(C)(C)c1ccc(C(=O)Nc2ccc(NC(=O)c3ccc([N+](=O)[O-])o3)cc2)cc1
inhibition [1]: 3.39%
inhibition [2]: 4.22%
inhibition [3]: 1.76%

c1ccc(CCNCc2cccc(-c3ccc(CNc4ccc5ncccc5c4)cc3)c2)cc1
inhibition [1]: 4.72%
inhibition [2]: 3.92%
inhibition [3]: 3.8%

O=c1[nH]nc(-c2ccc(N3CCCC3)c([N+](=O)[O-])c2)c2ccccc12
inhibition [1]: 2.71%
inhibition [2]: 3.31%
inhibition [3]: 4.21%

CCN(CC)CCCN(CCCN(CC)CC)c1cc(C)nc(Nc2ccc(Br)cc2)n1
inhibition [1]: 0.34%
inhibition [2]: 0.99%
inhibition [3]: -0.4%

Cc1ccc(NC(=O)Nc2ccc(Cl)c(C(F)(F)F)c2)cc1-c1ccc(C(=O)NCCN2CCOCC2)cc1
inhibition [1]: 8.1%
inhibition [2]: 5.32%
inhibition [3]: 5.24%

COc1cc(OC)c(NC(=O)C2c3ccccc3C(=O)N(C)C2c2cccs2)cc1Cl (stereo not given)
inhibition [1]: 2.2%
inhibition [2]: 5.87%
inhibition [3]: 5.98%

Cc1cccc2nc(-c3ccc(-c4ccc(NC(=O)Nc5ccsc5)cc4)cc3)[nH]c12
inhibition [1]: 0.7%
inhibition [2]: -0.26%
inhibition [3]: -0.35%

c1ccc(CNc2nc(NCCN3CCCCC3)nc3ccccc23)cc1
inhibition [1]: 10.2%
inhibition [2]: 11.1%
inhibition [3]: 4.27%

Cc1cc(Nc2ccc(Cl)cc2)n2nc(C(F)(F)F)nc2n1
inhibition [1]: 0.02%
inhibition [2]: 0.17%
inhibition [3]: 0.13%

CN1CCCN(c2ccnc3cc4c(cc23)N(C(=O)c2ccc(Cl)cc2Cl)CC4)CC1
inhibition [1]: -0.4%
inhibition [2]: 2.07%
inhibition [3]: 0.94%

CC1(C)N=C(N)N=C(N)N1OCc1ccc2c(c1)OCO2
inhibition [1]: 9.15%
inhibition [2]: 6.63%
inhibition [3]: 13.4%

CCCCCC(C)N/C(=N/c1ccccc1Br)Nc1ccc([N+](=O)[O-])cc1O (stereo not given)
inhibition [1]: 1.52%
inhibition [2]: 1.7%
inhibition [3]: 0.95%

CCN(CC)CCCNc1nccc(N2CCc3ncnc(Nc4ccc(OCc5cccc(F)c5)c(Cl)c4)c3C2)n1
inhibition [1]: 7.17%
inhibition [2]: 9.1%
inhibition [3]: 7.87%

Cc1ccc(OCCCON2C(=N)N=C(N)NC2(C)C)cc1C
inhibition [1]: 2.79%
inhibition [2]: 2.67%
inhibition [3]: 1.46%

CNC(=O)c1cc(Nc2nnc(-c3ccc(C)c(S(=O)(=O)NC4CCCCC4)c3)c3ccccc23)ccc1OC
inhibition [1]: 4%
inhibition [2]: 3.11%
inhibition [3]: 4.93%

NC(=O)c1cccc(C(=O)Nc2cccc(-c3cccc(-c4nc5cc(C(F)(F)F)ccc5[nH]4)c3)c2)c1
inhibition [1]: -0.51%
inhibition [2]: 0.13%
inhibition [3]: 0.83%

COc1ccc2nccc([C@@H](O)CN3CCC(NCc4cc5cc([N+](=O)[O-])ccc5[nH]4)CC3)c2c1
inhibition [1]: 8.79%
inhibition [2]: 6.38%
inhibition [3]: 4.29%

COc1cccc(C(=O)NCc2nnc(S)n2-c2ccc(Cl)c(Cl)c2)c1
inhibition [1]: -0.13%
inhibition [2]: 0.68%
inhibition [3]: -0.3%

O=C(N[C@@H](Cc1ccccc1)C(=O)NCCN1CCCCC1)c1ccc(O)c(-c2cccc(C(F)(F)F)c2)c1
inhibition [1]: 2.63%
inhibition [2]: 1.38%
inhibition [3]: 2.46%

CCNc1cc(C(=O)N[C@@H](Cc2ccccc2)[C@H](O)CNC2(CC)CCCCC2)cc(N2CCCCS2(=O)=O)c1
inhibition [1]: -0.15%
inhibition [2]: 0.61%
inhibition [3]: -2.89%
